# Experimental data published in PubChem BioAssay (NCATS).
# Records with an inconclusive call do not appear. Unmarked numbers belong to inactive results. Calls of active or inactive are those of the source. Calls follow the shape of the dose curve; as a rule, active = well fitted inhibition curve with a large enough effect; inconclusive = small, poorly fitted or top-dose-only effect; inactive = flat fitted curve, though single readings scatter.
# Molecular target: Aldehyde dehydrogenase, mitochondrial (Homo sapiens) (UniProt P05091)
# Assay: qHTS for Inhibitors of the Aldehyde Dehydrogenase Family (ALDH2) Primary screen (AID 2061308);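 also: plate controls were vehicle for no effect and reference inhibitor for full effect; nearly all actives have a fitted effect of over 55% in size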
# Settings: ALDH2 enzyme inhibition qHTS, 1536-well; series mostly up to 56 µM; activity change, negative = inhibition: at the top concentration
Structure (SMILES),"activity change, negative = inhibition",Potency
C[C@@H]1[C@H](O)[C@@H]2OC(=O)C3=C2[C@H](CCC3)[C@@]12C[C@@H](c1ccoc1)OC2=O,0.0076%,
O=S(=O)(Nc1nccs1)c1ccc(NCc2ccccc2O)cc1,12.9%,
O=C(Nc1ccc(S(=O)(=O)Nc2nccs2)cc1)c1cccnc1,-8.11%,
C=C[C@H]1C(O[C@@H]2O[C@H](CO)[C@@H](O)[C@H](O)[C@H]2O)OC=C2C(=O)N3CCc4c([nH]c5ccccc45)[C@H]3C[C@H]21 (stereo not given in full),-1.6% [at 28 µM],
O=C1CCc2cc(S(=O)(=O)Nc3ccncc3)ccc2N1,-5.99%,
Cc1ccc(NS(=O)(=O)c2cc3c(cc2NC(C)C)NC(=O)CC3)cc1C,1.31%,
O=C(Nc1nc2cc(C(F)(F)F)ccc2s1)c1ccc(-c2cccc([N+](=O)[O-])c2)o1,-16.7%,
COc1cccc(Nc2nn3c(=O)c4ccccc4nc3s2)c1,-8.04%,
FC(F)(F)c1ccccc1-c1nc(NCc2ccc(-c3ccc4c(c3)OCO4)cc2)c2ccccc2n1,-26.8%,
Clc1cccc(-c2ccc3ncnc(NCc4cccs4)c3c2)c1,-3.35%,
COc1cccc(-c2ccc(=O)n(CC(=O)NCCc3ccccc3)n2)c1,3.9%,
O=C(NC(c1ccco1)c1cc(Cl)c2cccnc2c1O)c1ccsc1 (stereo not given),-19.2%,
Cc1cccc(C)c1SC1=NS(=O)(=O)c2ccccc21,,inactive
CCCCCNc1oc(-c2cccc3ccccc23)nc1C#N,0.777%,
O=C(O)c1ccc(-c2noc(-c3cccc(C(F)(F)F)c3)n2)cc1,4.41%,
Oc1cccc2cc(N3CCCC3)cnc12,-11.7%,
O=C([C@@H](Cc1ccc(O[S+](=O)([O-])c2ccccn2)cc1)N[S+](=O)([O-])c1cccc2cccnc12)N1CCN(c2ccccc2)CC1,-8.07%,
Cn1c2cc(B(O)O)sc2c2cnn(Cc3c(F)cccc3Cl)c(=O)c21,14.5%,
O=S(=O)(NC1CCC(CNS(=O)(=O)c2c(F)cccc2F)CC1)c1ccc2c(c1)OCCO2 (stereo not given),9.68%,
Cc1ccccc1NS(=O)(=O)c1ccc2c(c1)CCC(=O)N2,-1.72%,

Structure (SMILES),"activity change, negative = inhibition",Potency
Cc1ccc2nc3sc(C(=O)N4CCC(C(N)=O)CC4)cc3cc2c1,3.02%,
Cc1cc(NCc2ccc(NC(=O)Cc3ccc(Cl)c(Cl)c3)cc2)no1,1.13%,
O=C(Cc1ccc(Cl)c(Cl)c1)Nc1ccc(S(=O)(=O)Nc2ccccc2)cc1,3.81%,
Cc1cnc(NC(=O)c2ccc(-c3cccc([N+](=O)[O-])c3)o2)s1,15.9%,
O=C(Nc1ccc(-c2nc3ccccc3[nH]2)cc1)Nc1ccc2c(c1)OCCO2,13.9%,
Cc1ccc(OCCn2c(CCNC(=O)c3cccc4[nH]ccc34)nc3ccccc32)cc1,-14.3%,
Oc1ccc(/C=C/c2ccccc2F)c2cccnc12,10.2%,
Cc1cccc(CNc2ncnc3ccc(-c4cccc(C)c4)cc23)c1,-1.8%,
O=C(OCC#CCSc1nnc(-c2cccc3ccccc23)o1)c1sc2ccccc2c1Cl,5.89%,
N=c1c2c(ccn1CCc1ccccc1)Oc1ccc3ccccc3c1C2c1ccccc1 (stereo not given),7.22%,
CCCn1c(C)nc2c(N(C)CCN(C)C)nc(C)nc21,11.6%,
CCN(CC)CCn1c(-c2ccccc2)nc2c(N3CCOCC3)nc(C)nc21,4.01%,
Cc1cc2c(s1)c1cnn(Cc3c(F)c(F)cc(F)c3F)c(=O)c1n2C,-3.35%,
CC(=O)O[C@@]12CO[C@@H]1C[C@H](O)[C@@]1(C)C(=O)[C@H](O)C3=C(C)[C@@H](OC(=O)[C@H](O)[C@@H](NC(=O)OC(C)(C)C)c4ccccc4)C[C@@](O)([C@@H](OC(=O)c4ccccc4)C12)C3(C)C (stereo not given in full),6.43% [at 28 µM],
Cc1ccc(NS(=O)(=O)c2ccc3c(c2)CC(=O)N3C)cc1C,-11.2%,
N#Cc1c(-c2ccc3ccccc3c2)no[n+]1[O-],-5.66%,
C=C(NC(=O)C(=C)NC(=O)c1csc(C2=NC3c4csc(n4)C4NC(=O)c5csc(n5)C(C(C)(O)C(C)O)NC(=O)C5CSC(=N5)/C(=C/C)NC(=O)C(C(C)O)NC(=O)c5csc(n5)C3(CC2)NC(=O)C(C)NC(=O)C(=C)NC(=O)C(C)NC(=O)C(C(C)CC)NC2C=Cc3c(C(C)O)cc(nc3C2O)C(=O)OC4C)n1)C(N)=O (stereo not given),-23.2%,
Cc1noc(C)c1C(=O)N1CCC2(CCCN(C(c3ccccc3)c3ccccc3)C2)CC1,-16.4%,
COc1ccc(CN2C(=O)c3ccccc3NC2c2ccc(OC)c(COc3c(C)cc(NC(C)=O)cc3C)c2)cc1 (stereo not given),4.48%,
O=S(=O)(c1ccc(Br)cc1)N1CCN(S(=O)(=O)c2ccc3c(c2)OCCO3)CC1,15.8%,
